Source: PubChem BioAssay AID1159580 (chemical genetic matrix, 2015)
Values joined by “and” are separate entries in the source; they are usually repeats but may differ in a detail not shown here. Equal entries are not always repeated. Hit rate of the full screen: of about 5,500 compounds, about 2,000 (36%) were called active. Inconclusive results (about 18%) are left out. The list shows a part of the results. A number with no mark means an inactive call. No stated cut-off is given here; in the data, active means normalized growth mostly below about 0.91 (no sharp cut-off); inconclusive means no clear call, values can overlap the other calls; inactive means mostly above about 0.92.

Experiment: chemical genetic growth profiling, strain panel (AID 1159580);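 further: tested at 20 µM; growth read once vehicle control cultures reached saturation at 30 °C; 1 = growth at the plate median or of vehicle wells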
Conditions: S. cerevisiae deletion strains, growth OD

Compound: CC(C)OC(=O)C(C)(C)Oc1ccc(C(=O)c2ccc(Cl)cc2)cc1
- normalized growth (locus YAL013W, strain DEP1, stronger effect = lower value): 1.01
- normalized growth (locus YAL021C, strain ccr4, stronger effect = lower value): 1
- normalized growth (locus YAL026C, strain drs2, stronger effect = lower value): 0.976
- normalized growth (locus YAL030W, strain snc1, stronger effect = lower value): 0.971
- normalized growth (locus YAL040C, strain CLN3, stronger effect = lower value): 1.08
- normalized growth (locus YBL061C, strain skt5, stronger effect = lower value): 0.966
- normalized growth (locus YBR009C, strain hhf1, stronger effect = lower value): 0.949
- normalized growth (locus YBR021W, strain FUR4, stronger effect = lower value): 0.976
- normalized growth (locus YBR023C, strain chs3, stronger effect = lower value): 0.97
- normalized growth (locus YBR171W, strain sec66, stronger effect = lower value): 0.965
- normalized growth (locus YBR229C, strain ROT2, stronger effect = lower value): 1
- normalized growth (locus YBR231C, strain swc5, stronger effect = lower value): 0.969
- normalized growth (locus YBR279W, strain paf1, stronger effect = lower value): 0.973
- normalized growth (locus YCL011C, strain gbp2, stronger effect = lower value): 0.954
- normalized growth (locus YCL016C, strain dcc1, stronger effect = lower value): 0.975
- normalized growth (locus YCL029C, strain bik1, stronger effect = lower value): 1.01
- normalized growth (locus YCL061C, strain MRC1 (second series), stronger effect = lower value): 0.982
- normalized growth (locus YCL061C, strain MRC1, stronger effect = lower value): 0.981
- normalized growth (locus YCL069W, strain vba3, stronger effect = lower value): 0.978
- normalized growth (locus YCR088W, strain abp1, stronger effect = lower value): 0.977
- normalized growth (locus YDL005C, strain med2, stronger effect = lower value): 0.961
- normalized growth (locus YDL035C, strain GPR1, stronger effect = lower value): 0.942
- normalized growth (locus YDL040C, strain nat1, stronger effect = lower value): 0.966
- normalized growth (locus YDL074C, strain BRE1, stronger effect = lower value): 0.931
- normalized growth (locus YDL101C, strain DUN1, stronger effect = lower value): 1.01
- normalized growth (locus YDL134C, strain PPH21, stronger effect = lower value): 0.995
- normalized growth (locus YDL185W, strain tfp1, stronger effect = lower value): 0.995
- normalized growth (locus YDL192W, strain arf1, stronger effect = lower value): 0.987
- normalized growth (locus YDR001C, strain nth1, stronger effect = lower value): 0.971
- normalized growth (locus YDR069C, strain doa4, stronger effect = lower value): 0.975
- normalized growth (locus YDR101C, strain arx1, stronger effect = lower value): 0.987
- normalized growth (locus YDR137W, strain rgp1, stronger effect = lower value): 0.943
- normalized growth (locus YDR150W, strain NUM1, stronger effect = lower value): 1.01
- normalized growth (locus YDR159W, strain sac3, stronger effect = lower value): 0.982
- normalized growth (locus YDR162C, strain NBP2, stronger effect = lower value): 0.671 (active)
- normalized growth (locus YDR195W, strain ref2): 0.982
- normalized growth (locus YDR297W, strain sur2, stronger effect = lower value): 0.976
- normalized growth (locus YDR318W, strain mcm21, stronger effect = lower value): 0.969
- normalized growth (locus YDR334W, strain swr1, stronger effect = lower value): 0.976
- normalized growth (locus YDR335W, strain msn5, stronger effect = lower value): 0.977
- normalized growth (locus YDR363W, strain ESC2, stronger effect = lower value): 0.969
- normalized growth (locus YDR388W, stronger effect = lower value): 0.983
- normalized growth (locus YDR392W, strain spt3, stronger effect = lower value): 0.923
- normalized growth (locus YDR502C, strain sam2, stronger effect = lower value): 0.979
- normalized growth (locus YEL003W, strain gim4, stronger effect = lower value): 0.979
- normalized growth (locus YEL037C, strain rad23, stronger effect = lower value): 1.01
- normalized growth (locus YEL061C, strain CIN8 (second series), stronger effect = lower value): 0.963
- normalized growth (locus YEL061C, strain CIN8, stronger effect = lower value): 1.01
- normalized growth (locus YER002W, strain NOP16, stronger effect = lower value): 1
- normalized growth (locus YER015W, strain faa2, stronger effect = lower value): 0.967
- normalized growth (locus YER016W, strain bim1, stronger effect = lower value): 0.978
- normalized growth (locus YER110C, stronger effect = lower value): 0.998
- normalized growth (locus YER111C, strain swi4, stronger effect = lower value): 0.961
- normalized growth (locus YER155C, strain BEM2 (second series), stronger effect = lower value): 0.977
- normalized growth (locus YER155C, strain BEM2, stronger effect = lower value): 1
- normalized growth (locus YER167W, strain BCK2, stronger effect = lower value): 0.987
- normalized growth (locus YFR010W, strain ubp6, stronger effect = lower value): 0.964
- normalized growth (locus YGL078C, strain dbp3, stronger effect = lower value): 0.991
- normalized growth (locus YGL086W, strain mad1, stronger effect = lower value): 0.979
- normalized growth (locus YGL167C, strain pmr1, stronger effect = lower value): 0.957
- normalized growth (locus YGL173C, strain kem1, stronger effect = lower value): 0.977
- normalized growth (locus YGL227W, strain vid30, stronger effect = lower value): 0.967
- normalized growth (locus YGL240W, strain doc1, stronger effect = lower value): 0.991
- normalized growth (locus YGL248W, strain PDE1, stronger effect = lower value): 0.969
- normalized growth (locus YGL253W, strain hxk2, stronger effect = lower value): 0.972
- normalized growth (locus YGR078C, strain PAC10, stronger effect = lower value): 0.944 and 0.983
- normalized growth (locus YGR135W, strain pre9, stronger effect = lower value): 0.987
- normalized growth (locus YGR229C, strain SMI1, stronger effect = lower value): 0.763 (active)
- normalized growth (locus YGR252W, strain gcn5, stronger effect = lower value): 0.995
- normalized growth (locus YHR013C, strain ard1, stronger effect = lower value): 0.963
- normalized growth (locus YHR027C, strain rpn1, stronger effect = lower value): 0.986
- normalized growth (locus YHR030C, strain SLT2, stronger effect = lower value): 0.989 and 0.966
- normalized growth (locus YHR079C, strain IRE1 (second series), stronger effect = lower value): 0.987
- normalized growth (locus YHR079C, strain IRE1, stronger effect = lower value): 0.952
- normalized growth (locus YHR094C, strain hxt1, stronger effect = lower value): 0.977
- normalized growth (locus YHR129C, strain ARP1, stronger effect = lower value): 1
- normalized growth (locus YHR142W, strain chs7, stronger effect = lower value): 0.966
- normalized growth (locus YHR200W, strain rpn10, stronger effect = lower value): 0.995
- normalized growth (locus YIL066C, strain RNR3, stronger effect = lower value): 0.971
- normalized growth (locus YIL073C, strain SPO22, stronger effect = lower value): 0.741
- normalized growth (locus YIL125W, strain kgd1, stronger effect = lower value): 0.991
- normalized growth (locus YIR030C, strain dcg1, stronger effect = lower value): 0.983
- normalized growth (locus YJL092W, strain hpr5, stronger effect = lower value): 0.975
- normalized growth (locus YJL095W, strain BCK1 (second series), stronger effect = lower value): 0.981
- normalized growth (locus YJL095W, strain BCK1, stronger effect = lower value): 0.971 and 0.954
- normalized growth (locus YJL115W, strain asf1, stronger effect = lower value): 0.972
- normalized growth (locus YJL129C, strain trk1, stronger effect = lower value): 0.893
- normalized growth (locus YJL134W, strain LCB3, stronger effect = lower value): 1
- normalized growth (locus YJL154C, strain vps35, stronger effect = lower value): 0.973
- normalized growth (locus YJL164C, strain tpk1, stronger effect = lower value): 0.964
- normalized growth (locus YJL166W, strain qcr8, stronger effect = lower value): 0.955
- normalized growth (locus YJL168C, strain set2, stronger effect = lower value): 0.983
- normalized growth (locus YJL187C, strain SWE1 (second series), stronger effect = lower value): 1
- normalized growth (locus YJL187C, strain SWE1, stronger effect = lower value): 0.97
- normalized growth (locus YJR043C, strain POL32, stronger effect = lower value): 1.01
- normalized growth (locus YJR066W, strain TOR1, stronger effect = lower value): 0.873
